# Source: PubChem
# Luciferase inh: Photinus pyralis luciferase inhibition. P08659. purified P. pyralis luciferase, luminescence, biochemical. Potency, µM (series often up to 115 µM), most hits filed as inhibitors. actives 2.5% (n = 76,000). AID 1347043; further: nearly all actives have a fitted effect of over 65% in size
# Target sequence (P08659 whole entry, looked up): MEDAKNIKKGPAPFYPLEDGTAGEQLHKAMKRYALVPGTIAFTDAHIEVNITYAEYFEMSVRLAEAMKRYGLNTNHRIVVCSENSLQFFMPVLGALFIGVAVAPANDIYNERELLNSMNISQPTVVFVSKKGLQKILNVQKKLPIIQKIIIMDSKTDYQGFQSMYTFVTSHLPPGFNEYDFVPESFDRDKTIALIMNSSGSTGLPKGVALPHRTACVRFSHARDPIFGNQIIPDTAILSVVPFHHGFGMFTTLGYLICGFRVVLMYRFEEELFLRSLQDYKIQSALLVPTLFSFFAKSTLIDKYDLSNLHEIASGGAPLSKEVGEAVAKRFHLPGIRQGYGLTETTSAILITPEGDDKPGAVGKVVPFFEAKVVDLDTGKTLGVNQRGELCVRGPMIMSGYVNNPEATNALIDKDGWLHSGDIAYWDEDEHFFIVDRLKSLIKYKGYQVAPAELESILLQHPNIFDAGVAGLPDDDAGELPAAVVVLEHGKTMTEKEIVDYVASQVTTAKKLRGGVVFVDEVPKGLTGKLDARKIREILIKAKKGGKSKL
#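 FLuc 10nM, D-luciferin 10uM, ATP 10uM, Mg acetate 10mM, Tris acetate pH 7.5, Tween/BSA; cpd qHTS; enzyme added last; CCD luminescence.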
# GPT2 inhibitor: blocks human glutamate pyruvate transaminase 2 | Q8TD30 | Recombinant GPT2, coupled pyruvate oxidase/HRP Amplex Red fluorescence | Potency, µM (series often up to 57.7 µM), for inactives: top-dose activity change, negative = inhibition, most hits filed as inhibitors | actives 0.25% (n = 100,000); further: nearly all actives have a fitted effect of over 60% in size
#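 GPT2 10ng/uL, a-KG 250uM, L-Ala 2mM, HEPES pH7.5 + 0.0001% Tween; 30 min RT. Then Amplex mix (PO/HRP/ThPP), 30 min RT dark, fluorescence. AOA 50uM used as positive control.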
# NIH3T3 tox: NIH 3T3 cell cytotoxicity; NIH 3T3 viability, CellTiter-Glo ATP luminescence, 48-72 h; Potency, µM (titrated, usually from 96.7 µM), for inactives: at the highest dose activity change, negative = cytotoxicity, usual class: inhibitors; actives 4.3% (n = 94,000); AID 1345082; further: nearly all actives have a fitted effect of over 55% in size
#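 Cells were seeded at 400 per well, treated with pin-transferred compound, and kept 48 or 72 hr at 37 °C before CellTiter-Glo addition and luminescence imaging of cellular ATP.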
# HEK cytotox: kills HEK 293 cells; HEK 293 viability, ATP luminescence (CellTiter-Glo), 48-72 h; Potency, µM (series often up to 115 µM), without a hit: at the highest dose activity change, negative = cytotoxicity, most hits filed as inhibitors; actives 6.6% (n = 94,000); further: nearly all actives have a fitted effect of over 60% in size
#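 HEK 293 seeded at 250 cells/well receive compound via pintool. After 48 or 72 hr at 37 degree Celsius, 5% CO2 and 95% humidity, CellTiter-Glo is dispensed and luminescence read following 10 min at room temperature.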
# hNpr1 antagonist: blocks ANP-stimulated signaling of human Npr1 receptor | AID 1347048 | HEK293 hNpr1 GloSensor cGMP, ANP-stimulated luminescence | actives 1.6% (n = 76,000) | P16066 | Potency, µM (doses to about 46.3 µM), for the others: at the highest dose activity change, negative = inhibition, actives largely listed as inhibitors; calls by dose curve; further: nearly all actives have a fitted effect of over 60% in size
#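 HEK293 cells stably expressing human Npr1 and cGMP GloSensor pGS-40F, loaded 2 h with 2% GloSensor reagent, given compound 30 min at room temperature. Luminescence read before and 20 min after 0.1 nM hNppA.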
# * marks the source's active call; other numbers are inactive results; i = inactive; ? = inconclusive; nt = no result given; ! = not active in a repeat; [ ] = another dose, or the depositor's remark. In the library only some 10% were active in any assay of this set; here they are far more common. Unless noted, the call rests on the fitted dose curve; in most records, active means well fitted curve in the direction sought with a large enough effect; inconclusive means small, poorly fitted or top-dose-only effect, or another doubt; inactive means no such curve, though single readings can be large; an effect the other way counts as inactive or inconclusive. On the % scale 0 is the no-effect control and ±100 the full control effect; potency means the concentration at half of the fitted maximal effect.
SMILES,Luciferase inh,GPT2 inhibitor,NIH3T3 tox,HEK cytotox,hNpr1 antagonist
CCCCN(Cc1ccccc1)Cc1nc(-c2ccc(C(=O)OC)cc2)no1,8.9µM*,i,-11%,-11%,-8%
CN1C[C@@H](NC(=O)c2ccccn2)C[C@H]1c1nc(-c2ccc(Cl)cc2)no1,71µM*,?,?,89µM*,6%[70.6 µM]
CCNC(=O)O[C@@H]1CO[C@H]2[C@@H]1OC[C@@H]2NC(=O)Nc1ccc(C(C)C)cc1,i,?,0%[174 µM],-20%[172 µM],2%[70.6 µM]
CC(C)(C)c1cc(C[C@H]2CNCC[C@H]2CC(=O)Nc2nccs2)no1,i,-4%[88.5 µM],?,100µM*,5%[70.6 µM]
Cc1cc(C)c(C)c(S(=O)(=O)NC2CCN(c3ccc(=O)n(CC4CC4)n3)CC2)c1C,i,i,?,32µM*,?
O=C(NC1CCN(Cc2ccc(-c3ccsc3)cc2)C1)c1ccccc1F (stereo not given),nt,-2%,?,?,nt
O=C(NCc1cccc(C(F)(F)F)c1)c1cn2cc(-c3ccccc3)sc2n1,nt,?,-26%,45µM*,nt
O=C(NC[C@@H]1CCCN1)C1CCN(c2nc(-c3ccccc3)nc3c2CCC3)CC1,i,-4%,22µM*,32µM*,-6%
CNC(=O)c1cc(-c2ccc(F)cc2OC)cc2c1OCCN2Cc1cccnc1,i,-5%[88.5 µM],?,?,-6%[70.6 µM]
O=C(CCc1ccc(O)cc1)c1c(O)cc(O)cc1O,nt,6.9µM*!,nt,nt,nt
COCc1nc(-c2ccc(OC3CN(C(=O)c4cccc(OC)c4)C3)cc2)no1,i,i,?,?,?
O=C(NCc1cccc(Cl)c1)c1ccc2nnc(C3CCCC3)n2c1,nt,i,40µM*,?,nt
CCCCNC(=O)N1CC(C(=O)NCc2ccco2)CC(c2ccc(OC)c(OC)c2)C1 (stereo not given),i,i,-6%,2%,5%
COCCNC(=O)c1nc(-c2ccccc2)c2ccccn12,i,-21%[88.5 µM],?,100µM*,7%[70.6 µM]
COc1ccccc1-c1cnc(NCc2ccccc2)c2c1CCO2,i,?,25µM*,?,-12%[70.6 µM]
COc1ccc(-c2[nH]nc3ncc(-c4cccnc4)nc23)cc1F,i,-12%[88.5 µM],?,?,-3%[70.6 µM]
CCCc1cc(C(=O)N2C[C@@H](CN3CCOCC3)[C@@H](CO)C2)n[nH]1,i,i,2%,-1%,0%
COc1cccc([S+](=O)([O-])N2CCC3(CC(c4cccc(C(F)(F)F)c4)=NO3)C2)c1 (stereo not given),nt,-18%,-24%,-28%,nt
Cc1ccc(Nc2ccnc(N3CCCC(C(=O)NCC(F)(F)F)C3)n2)cc1 (stereo not given),nt,i,35µM*,?,nt
CN(C)c1ccc(CN2CCC3(CC2)COc2ccccc2C(=O)N3)cc1,i,i,22µM*,?,7%
COCc1noc([C@@H]2CNC[C@H]2C(N)=O)n1,i,i,2%,-6%,-2%
c1ccc(CO[C@H]2COCCN(c3nc4ccccc4o3)C2)cc1,i,0%[88.5 µM],-8%[138 µM],-24%[172 µM],-2%[70.6 µM]
CC(C)C(=O)N1CCN(c2nc3c(s2)CC(C(=O)NCCc2cccs2)CC3)CC1 (stereo not given),i,i,-23%,79µM*,-9%
O=C(O)COc1ccc(-c2nccc3c2C(=O)N(Cc2ccccc2)CC(COc2ccc(Cl)cc2)O3)cc1 (stereo not given),50µM*,-14%,?,0%,0%
CCCN1C(=O)CCc2cc(NC(=O)c3ccc4c(c3)OCO4)ccc21,32µM*,-10%,?,45µM*,-3%
SMILES,Luciferase inh,GPT2 inhibitor,NIH3T3 tox,HEK cytotox,hNpr1 antagonist
Cc1cccc(CN2CC[C@@H]3OCC(=O)N(Cc4ccccc4)[C@H]3CC2)c1,i,-12%[88.5 µM],100µM*,100µM*,-2%[70.6 µM]
COc1ccccc1NC(=O)Cn1c(-c2ccccc2)nc(C)c(CCO)c1=O,i,i,?,35µM*,-12%
CN1CCCN(S(=O)(=O)c2ccc(Cl)cc2)c2ccccc21,i,-8%,?,?,0%
CCn1cc(CN2CCCC23CCN(c2cc(C)nc4ccccc24)CC3)c(C)n1,i,-3%[11.5 µM],?,?,1%
CC(C)C(=O)N[C@H]1C[C@@H](Cc2cc(COc3ccccc3)on2)C1(C)C,?,-7%[88.5 µM],63µM*,40µM*,?
COc1ccccc1CNC(=O)C1CCCN1Cc1ccc(-c2cc(C)cc(C)c2)cc1 (stereo not given),nt,2%,40µM*,40µM*,nt
Cc1ccc(-c2nnc3ccc(NCCN(C)C)nn23)nc1,i,-11%[88.5 µM],?,0%[172 µM],0%[70.6 µM]
COc1ccccc1-c1ccc(CN2CCCCC2C(=O)NCc2cccc(F)c2)cc1 (stereo not given),nt,nt,?,32µM*!,nt
COc1cc(F)cc(-c2ncc3c(n2)OCCN(Cc2ccc(F)cc2F)C3=O)c1,i,-3%[88.5 µM],?,?,?
CCC(CC)C(=O)N1CCC(N2C(=O)N(Cc3cccnc3)CC23CCOC3)CC1 (stereo not given),nt,-64%,-20%,-7%,nt
COc1ccc(C(=O)NC2CCN(c3cnn(CC4CC4)c(=O)c3)CC2)cc1OC,i,-7%,?,-24%,-16%
Cc1nn2c(c1-c1ccccc1OCc1ccccc1)N(Cc1ccccc1)CCC2,i,0%[88.5 µM],?,?,-21%[70.6 µM]
C=CCC(=O)N1CCCC(N2CCN(c3cccc(C(F)(F)F)c3)CC2)C1 (stereo not given),i,?,?,?,2%
Cc1ccc(C(=O)N[C@H]2CO[C@H]3[C@@H]2OC[C@@H]3Nc2nccc(-c3ccc4c(c3)OCO4)n2)cc1,i,?,?,?,2%
Cn1cnc(C(=O)N2CCC(Cc3ccc(COc4cccc(F)c4)cc3)CC2)c1,nt,-8%,?,16µM*,nt
COc1cccc(Nc2ncc3c(n2)C(C)(C(=O)N2CC[S+](=O)([O-])CC2)CC3)c1 (stereo not given),i,i,100µM*,2%[172 µM],3%[70.6 µM]
O=C(Cc1ccsc1)NCCC1CCN(C(=O)Nc2ccc(F)cc2F)CC1,i,i,-20%,-10%,4%
CC1=C[C@@H](CNC(=O)CCC(=O)O)[C@H](C(C)C)C[C@H]1Cc1nc2ccncc2[nH]1,i,-8%[88.5 µM],3%[138 µM],i,7%[70.6 µM]
O=C(NC1CCN(c2nccc(Nc3ccccc3Cl)n2)CC1)c1ccccc1,nt,5%,?,40µM*,nt
CCOc1ccc(CN2CCC(CO)(Cc3ccccc3Cl)CC2)cc1,i,2%,?,79µM*,2%
COc1ccc(Nc2ccc3c(n2)CN(Cc2nc4ccccc4s2)C(=O)CO3)cn1,?,i,?,50µM*,?
